This is an account of results in PubChem BioAssay (NCATS).

Values joined by “and” are separate entries in the source; they are usually repeats but may differ in a detail not shown here. Identical values can stand only once. Values without a mark were called inactive. Results filed as inconclusive are left out. Active and inactive are the calls of the source. Unless noted, the call rests on the fitted dose curve; in most records, active means well fitted curve in the direction sought with a large enough effect; inconclusive means small, poorly fitted or top-dose-only effect, or another doubt; inactive means no such curve, though single readings can be large; an effect the other way counts as inactive or inconclusive.

Test [1] in a line: Cellular Toxicity (caspase-3) HepG2 (AID 654).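 Further: cells exposed to compound for 16 hours before reading; 0% = DMSO alone and 100% = caspase signal from 100 µM tamoxifen.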 In a few lines: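 Caspase 3/7 activation is measured as a luminescence increase (aminoluciferin substrate) after 16 h compound exposure of human hepatocarcinoma HepG2 cells. AC50 values are Hill fits, scaled between DMSO baseline and 100 uM tamoxifen stimulation.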
Test [2] in a line: Cellular Toxicity (caspase-3) Jurkat (AID 655).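 Further: cells exposed to compound for 16 h at 37 °C before reading.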 The following applies: Jurkat caspase-3 activation, luminescence, DMSO = 0%, tamoxifen = 100%; at 92.2 µM (top of the series). Summed up:
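5000 Jurkat cells/well; compound 16 hr, 37 °C; Caspase-Glo 3/7 added, 20 min RT; luminescence read. Norm: DMSO = 0%, tamoxifen 100 uM = 100%. AC50, Hill model.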

The nature of test [3]: Cellular Toxicity (caspase-3) HUV-EC-C (AID 656). Summed up: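 qHTS; HUV-EC-C, 1000 cells/well; 5 hr settle, 16 hr cmpd, 37°C; Caspase-Glo 3/7, 20 min RT; luminescence. Norm: DMSO = 0%, tamoxifen 100 uM = 100%. Hill-fit AC50.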
Test [4] in a line: Cellular Toxicity (caspase-3) SHSY5Y (AID 657).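 Further: cells exposed to compound for 16 hours at 37 °C.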 In a few lines:
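qHTS, SH-SY5Y, 1500 cells/well, 5 h pre-incubation 37 °C; compound 16 h 37 °C; Caspase-Glo 3/7 1 h RT; luminescence. Norm.: DMSO = 0, 10 uM staurosporine = 100%. Hill fit → AC50.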

Test [5] can be described thus: Cellular Toxicity (caspase-3) BJ (AID 658).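 Further: cells exposed to compound for 16 hours; 0% = DMSO basal and 100% = 10 µM staurosporine.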 Summed up:
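Caspase-Glo 3/7 luminescence, read 1 hr after reagent at room temperature, in normal BJ fibroblasts exposed 16 hours at 37 °C. AC50 values from Hill-equation concentration-response, scaled between DMSO basal and 10 uM staurosporine as 100%.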

The nature of test [6]: Cellular Toxicity (caspase-3) MRC-5 (AID 659).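 Further: 0% = DMSO basal and 100% = 10 µM staurosporine.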 In a few lines: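 Luminescent Caspase-Glo 3/7 read-out (1 h, room temperature) after a 16 h, 37 °C compound exposure of MRC-5 lung fibroblasts at 1500 cells/well. Concentration-response AC50 from Hill equation; 0% DMSO, 100% 10 uM staurosporine.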
The nature of test [7]: Cellular Toxicity (caspase-3) Mesangial (AID 660).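 Further: combined caspase 3 and 7 activity read by Caspase-Glo luminescence; cells exposed to compound for 16 h before the caspase read.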 In a few lines: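 Caspase 3/7 activation measured by Caspase-Glo 3/7 luminescence (20 min, room temperature) following 16 h exposure of mesangial cells (1000/well); AC50 from Hill-equation fit, normalized to DMSO and 100 uM tamoxifen.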
Test [8] is described as follows: Cellular Toxicity (caspase-3) SK-N-SH (AID 661).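 Further: cells exposed to compound for 16 hours; 0% = DMSO basal and 100% = 10 µM staurosporine.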 In a few lines:
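Caspase 3/7 activation was read by luminogenic substrate cleavage after 16 hour treatment of SK-N-SH cells. Signal was scaled between DMSO and 10 uM staurosporine, and concentration-response data were fitted with the Hill equation for AC50.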

Test [9] in a line: Cellular Toxicity (caspase-3) H-4-II-E (AID 663).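 Further: cells exposed to compound for 16 hr before readout.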 The following applies: Potency: caspase-3 activation. Summed up: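 Caspase 3/7 activation measured by luminescent aminoluciferin substrate cleavage after 16 hr compound treatment of H-4-II-E cells in complete medium. Increase normalized between DMSO (basal) and 100 uM tamoxifen (100%); Hill-equation AC50 from concentration-response.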

The nature of test [10]: Cellular Toxicity (caspase-3) Renal Proximal Tubule (AID 667).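 Further: cells exposed to compound for 16 hours at 37 °C before detection; 0% = DMSO basal and 100% = 10 µM staurosporine.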 In a few lines: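 AC50 derived by standard Hill fit of concentration-response data, normalized between DMSO basal and 10 uM staurosporine as 100% stimulation. Cells: primary rat kidney proximal tubule, 16 h treatment at 37 °C.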
Test [11] can be described thus: Cell Viability - LYMP2-001 (AID 921).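 Further: cells exposed to compound for 24 h at 37 °C; 0% = DMSO only and full inhibition = tetraoctylammonium bromide control wells; nearly all actives have a fitted effect of over 70% in size.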 Summed up:
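Steps: seed 2500 lymphoblastoid cells/well; 5 hr, 37 C; add compound; 24 hr, 37 C; CellTiter-Glo reagent, 30 min room temperature; read luminescence. Concentration-response modeled by Hill equation for AC50.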

Test [12] is described as follows: MultiTox-Fluor Cytotoxicity Assay - LYMP1-001 - Dead Cells (AID 946). In a few lines:
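Cytotoxicity as increased dead-cell protease fluorescence (bis-AAF-R110, 485/520 nm), read 60 min after MultiTox-Fluor reagent. Human lymphoblastoid line exposed 16 h; Hill-fitted AC50, with DMSO as 0% and 15 uM tetraoctylammonium bromide as 100%.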

The nature of test [13]: Cell Viability - LYMP1-002 - Assay at 16 hr (AID 948).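 Further: 0% = DMSO alone and full effect = 92 µM tetraoctylammonium bromide.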 Summed up: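 Seed 2500 LYMP1-002 cells per well in complete medium and hold 5 hr at 37 C. Add compound across a concentration series and incubate 16 hr at 37 C. Add CellTiter-Glo, wait 30 min at room temperature, read luminescence.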
Test [14] in a line: MultiTox-Fluor Cytotoxicity Assay - LYMP1-002 - Live Cells (AID 955).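 Further: cells exposed to compound for 16 hours; on the % scale 0 is the no-effect control and ±100 the full control effect.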 In a few lines: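 After 16 h compound exposure at 37 C, live LYMP1-002 lymphoblastoid cells (2500/well) were quantified by cleavage of cell-permeant GF-AFC substrate, read at 405/510 nm after 60 min. Concentration-response fitted with Hill equation for AC50.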
A short description of test [15]: MultiTox-Fluor Cytotoxicity Assay - LYMP1-003 - Dead Cells (AID 961). Further: nearly all actives have a fitted effect of over 70% in size. In a few lines:
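Dead-cell protease release, detected as bis-AAF-R110 fluorescence at 485/520 nm, was measured in LYMP1-003 cells after 16 h compound treatment at 37 C. AC50 values came from Hill-modeled qHTS curves normalized to DMSO (0%) and 15 uM tetraoctylammonium bromide (100%).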

The target in test [16] is Glucocorticoid receptor (Homo sapiens) (UniProt P04150). Briefly: qHTS assay for small molecule agonists of glucocorticoid receptor signaling (AID 588532; active means well fitted curve in the direction sought with a large enough effect in the signal ratio, with a control signal flat; the % refers to the signal ratio;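 further: 100% = dexamethasone at 0.1 µM and 0% = DMSO only wells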). The settings on record: HeLa MMTV-bla, beta-lactamase ratio, agonist, 18 h; hits give high values; percent of dexamethasone control, DMSO zero. Summed up:
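Agonist-mode qHTS: GRE-driven beta-lactamase in HeLa cells exposed 18 h to titrated compounds (up to 92 uM), then CCF4 ratio read after 2 h at RT; Hill-fitted EC50, efficacy relative to 0.1 uM dexamethasone.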
Background: Quantitative high-throughput screening tests each substance at several concentrations.

Test [17] deals with Voltage-gated inwardly rectifying potassium channel KCNH2 (Homo sapiens) (UniProt Q12809). Kind of test: qHTS Assay for Small Molecule Inhibitors of the Human hERG Channel Activity (AID 588834).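 Further: top concentration of the series differs between compounds; on the % scale 0 is the no-effect control and ±100 the full control effect; lower thallium flux fluorescence means stronger hERG block; nearly all actives have a fitted effect of over 50% in size.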 Summed up: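 Step 1: BacMam hERG transduction of U2OS, 4 hrs RT. Step 2: overnight 37 °C, plate 2000 cells/well, 4 hr. Step 3: FluxOR load, compound 10 min, stimulate, read fluorescence.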
Voltage-gated inwardly rectifying potassium channel KCNH2 (Homo sapiens), sequence (Q12809 whole entry, looked up): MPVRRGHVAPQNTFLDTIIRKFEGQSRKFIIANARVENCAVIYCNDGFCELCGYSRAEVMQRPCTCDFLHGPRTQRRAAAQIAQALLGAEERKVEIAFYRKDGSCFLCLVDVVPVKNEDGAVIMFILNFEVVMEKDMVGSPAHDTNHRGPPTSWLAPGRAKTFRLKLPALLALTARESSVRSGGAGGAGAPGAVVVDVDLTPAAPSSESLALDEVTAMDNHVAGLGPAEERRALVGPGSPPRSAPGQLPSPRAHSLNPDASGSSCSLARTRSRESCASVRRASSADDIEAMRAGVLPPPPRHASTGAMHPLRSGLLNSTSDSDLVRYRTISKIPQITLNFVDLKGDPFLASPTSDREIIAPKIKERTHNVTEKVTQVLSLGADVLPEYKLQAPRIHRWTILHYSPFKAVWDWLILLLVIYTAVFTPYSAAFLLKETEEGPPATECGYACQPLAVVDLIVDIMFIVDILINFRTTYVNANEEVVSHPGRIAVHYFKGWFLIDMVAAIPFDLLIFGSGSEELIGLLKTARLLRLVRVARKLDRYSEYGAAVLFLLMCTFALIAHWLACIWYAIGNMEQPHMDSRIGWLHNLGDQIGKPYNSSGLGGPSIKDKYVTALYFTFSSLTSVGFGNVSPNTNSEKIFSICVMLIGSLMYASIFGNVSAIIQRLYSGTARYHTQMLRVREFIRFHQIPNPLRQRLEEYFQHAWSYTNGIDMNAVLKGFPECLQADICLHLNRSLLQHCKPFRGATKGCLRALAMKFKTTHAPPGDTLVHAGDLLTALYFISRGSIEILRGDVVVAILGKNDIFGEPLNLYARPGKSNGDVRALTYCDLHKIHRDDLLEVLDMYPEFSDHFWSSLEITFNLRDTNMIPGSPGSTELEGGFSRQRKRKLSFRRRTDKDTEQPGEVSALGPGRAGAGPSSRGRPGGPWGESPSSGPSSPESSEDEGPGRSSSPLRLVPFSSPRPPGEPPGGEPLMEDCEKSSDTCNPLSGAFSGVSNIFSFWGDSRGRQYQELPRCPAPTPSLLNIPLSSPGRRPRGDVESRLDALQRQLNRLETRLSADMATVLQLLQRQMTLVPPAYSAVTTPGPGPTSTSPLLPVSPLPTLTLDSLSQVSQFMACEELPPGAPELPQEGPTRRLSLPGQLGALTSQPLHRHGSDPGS

Test [18] is described as follows: qHTS assay for small molecule antagonists of the retinoid-related orphan receptor gamma (ROR-gamma) signaling pathway - cell viability counter screen (AID 720652; active means well fitted curve in the direction sought with a large enough effect in the repeat runs; an effect the other way counts as inactive or inconclusive;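 further: compound exposure lasted 16 hr before ATP read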; further: potency means the concentration at half of the fitted maximal effect). Summed up: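 Cytotoxicity counter screen: intracellular ATP (CellTiter-Glo luminescence) measured in the doxycycline-induced CHO RORE-luciferase reporter line after 16 hr compound exposure at 37 C, 5% CO2.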

For test [19], the target named is Nuclear receptor subfamily 1 group I member 2 (Rattus norvegicus) (UniProt Q9R1A7). Kind of test: qHTS assay for small molecule activators of the rat pregnane X receptor (rPXR) signaling pathway (AID 651751; call rule not given here; further: 0% is about no effect). The following applies: rPXR reporter cells, luciferase (One-Glo), 24 h.
Nuclear receptor subfamily 1 group I member 2 (Rattus norvegicus), sequence (Q9R1A7 whole entry, looked up): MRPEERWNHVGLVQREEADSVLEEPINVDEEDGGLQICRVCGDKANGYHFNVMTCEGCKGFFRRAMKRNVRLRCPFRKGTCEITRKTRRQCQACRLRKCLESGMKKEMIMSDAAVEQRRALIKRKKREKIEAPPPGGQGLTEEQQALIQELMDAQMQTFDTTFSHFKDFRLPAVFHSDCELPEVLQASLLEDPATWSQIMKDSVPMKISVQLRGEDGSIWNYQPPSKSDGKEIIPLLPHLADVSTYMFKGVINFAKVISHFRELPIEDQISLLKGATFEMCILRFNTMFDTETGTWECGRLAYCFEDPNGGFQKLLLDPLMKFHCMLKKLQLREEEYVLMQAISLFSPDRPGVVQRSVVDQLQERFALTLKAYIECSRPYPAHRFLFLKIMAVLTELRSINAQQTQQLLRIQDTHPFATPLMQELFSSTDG
Test [20] concerns the target Peroxisome proliferator-activated receptor gamma (Homo sapiens) (UniProt P37231). Kind of test: qHTS assay for small molecule agonists of peroxisome proliferator-activated receptor gamma signaling (AID 588536; active means well fitted curve in the direction sought with a large enough effect in the signal ratio, with a control signal flat, not every such curve was filed as active; the % refers to the signal ratio;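 further: 0% = DMSO basal wells and 100% = rosiglitazone at 2 µM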). Summed up: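 This is an agonist-mode beta-lactamase reporter assay in HEK293 PPAR-gamma-UAS-bla cells with 1% charcoal/dextran FBS. Compound titrations ran 16 h at 37 C before CCF4 detection. EC50 and efficacy are Hill fits scaled to 2 uM rosiglitazone (100%) and DMSO basal.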

Peroxisome proliferator-activated receptor gamma (Homo sapiens), sequence (P37231 whole entry, looked up): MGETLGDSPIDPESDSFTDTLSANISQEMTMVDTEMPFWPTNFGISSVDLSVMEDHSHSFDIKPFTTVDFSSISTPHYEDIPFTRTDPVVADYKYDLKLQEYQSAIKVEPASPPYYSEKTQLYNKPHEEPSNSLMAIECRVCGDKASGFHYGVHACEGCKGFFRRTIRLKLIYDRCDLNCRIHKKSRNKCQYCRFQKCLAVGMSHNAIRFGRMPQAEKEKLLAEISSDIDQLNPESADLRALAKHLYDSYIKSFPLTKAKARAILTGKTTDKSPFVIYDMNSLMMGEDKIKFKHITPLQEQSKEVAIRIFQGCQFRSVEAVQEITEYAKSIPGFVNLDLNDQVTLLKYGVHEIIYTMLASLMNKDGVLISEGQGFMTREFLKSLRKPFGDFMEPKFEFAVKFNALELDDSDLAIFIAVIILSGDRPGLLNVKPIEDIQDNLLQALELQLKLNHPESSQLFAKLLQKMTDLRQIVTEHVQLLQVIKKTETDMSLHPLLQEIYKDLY
Glucocorticoid receptor (Homo sapiens), sequence (P04150 whole entry, looked up): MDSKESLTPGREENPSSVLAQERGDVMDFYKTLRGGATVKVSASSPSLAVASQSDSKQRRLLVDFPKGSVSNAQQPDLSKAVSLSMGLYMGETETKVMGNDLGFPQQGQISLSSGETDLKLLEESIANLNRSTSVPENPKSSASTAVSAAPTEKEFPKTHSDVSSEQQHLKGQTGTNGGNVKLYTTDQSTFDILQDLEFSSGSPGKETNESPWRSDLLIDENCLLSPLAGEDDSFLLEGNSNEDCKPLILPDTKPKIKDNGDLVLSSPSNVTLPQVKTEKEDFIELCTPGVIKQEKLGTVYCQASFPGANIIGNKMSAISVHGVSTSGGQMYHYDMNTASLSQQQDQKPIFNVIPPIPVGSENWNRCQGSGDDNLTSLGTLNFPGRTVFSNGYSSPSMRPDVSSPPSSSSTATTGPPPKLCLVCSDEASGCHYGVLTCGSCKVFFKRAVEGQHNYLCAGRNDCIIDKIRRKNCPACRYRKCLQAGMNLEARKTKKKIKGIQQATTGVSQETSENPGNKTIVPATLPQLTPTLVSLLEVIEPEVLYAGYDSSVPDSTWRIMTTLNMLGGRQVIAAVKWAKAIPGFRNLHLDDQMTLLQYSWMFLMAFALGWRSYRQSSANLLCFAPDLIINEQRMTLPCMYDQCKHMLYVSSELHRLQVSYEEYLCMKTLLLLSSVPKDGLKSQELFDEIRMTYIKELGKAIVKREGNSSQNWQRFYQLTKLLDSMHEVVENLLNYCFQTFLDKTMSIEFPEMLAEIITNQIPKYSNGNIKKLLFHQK

As to `c1ccc2c(c1)c1cccc3ccc4cccc2c4c31`, the result in [1], in test [3], in [4], in test [5], in test [6] and in test [7] was inactive. Further, the compound was called inactive in [8] and in [10]. Further, the caspase-3 activation in test [2] is 0.0871%. Besides, the Potency result in [9], in test [11], in [12], in test [13], in test [14] and in test [15] was “inactive” in each case. In addition, the Potency result in test [17] and in test [18] was “inactive” throughout. Besides, the activation in test [16] was 2.22% and -5.73%. In test [19], the max response was 4.91% and -2.4%.
Turning to `COC(=O)c1ccc(C)cc1`, the compound was classed as inactive in [1], in [3], in test [4], in [5], in test [6] and in test [7]. For the same compound, the outcome in test [8] and in test [10] was inactive. For the same compound, the caspase-3 activation in test [2] is 0.483%. Also, the Potency result in test [9], in test [11], in [12], in [13], in test [14] and in test [15] was “inactive” each time. The Potency entry in test [17] and in [18] was “inactive” throughout. For the same compound, the activation in [16] is -15.8%. Also, in [19], the max response is 1.84% and -0.952%.
`O=C1c2ccccc2C(=O)C1c1ccc2ccccc2n1`: the compound was classed as inactive in test [1], in test [3], in test [4], in test [5], in test [6] and in test [7]. Also, the compound was called inactive in [8], in test [10] and in test [20]. Further, the caspase-3 activation in test [2] is -10.4%. The Potency result in test [9], in test [11], in test [12], in [13], in test [14] and in test [15] was “inactive” each time. In addition, the Potency result in test [17] is “inactive”. The activation in test [16] was -2.81% and -4.97%. In addition, the Potency in test [18] is 33.5 µM (active).
For the compound `CC1=CC(C)(C)Nc2ccccc21`, the call in test [1], in [3], in test [4], in [5], in [6] and in test [7] was inactive. The call in test [8], in test [10] and in [20] was inactive. For the same compound, the caspase-3 activation in [2] was -0.184% and 0.591%. Also, the Potency entry in [9], in [11], in test [12], in [13], in test [14] and in test [15] was “inactive” in each case. Moreover, the Potency entry in [17] and in test [18] was “inactive” in each case.
On to `CCCN(CCC)C(=O)SCC`, for which the outcome in [1], in test [3], in test [4], in [5], in [6] and in test [7] was inactive. The compound was classed as inactive in test [8], in [10] and in test [20]. Besides, the caspase-3 activation in test [2] was 2.52%. For the same compound, the Potency entry in test [9], in [11], in test [12], in test [13], in test [14] and in [15] was “inactive” each time. Further, the Potency result in test [17] and in test [18] was “inactive” throughout. In addition, the activation in [16] is 1.32% and 12.8%. In addition, the max response in test [19] is 5.19% and 0.741%.
As for `COCC(=O)O`, the outcome in test [1], in test [3], in test [4], in test [5], in test [6] and in [7] was inactive. In addition, the outcome in test [8], in [10] and in test [20] was inactive. In addition, the caspase-3 activation in test [2] was 0.941%. Moreover, the Potency result in test [9], in test [11], in [12], in test [13], in [14] and in [15] was “inactive” in each case. For the same compound, the Potency entry in [17] and in test [18] was “inactive” in each case. Also, in test [16], the activation was 1.9% and -4.38%. Besides, in [19], the max response is 1.77% and 0.862%.
In the case of `CCO[Si](CCCN)(OCC)OCC`, the outcome in test [1], in test [3], in test [4], in test [5], in test [6] and in test [7] was inactive. Moreover, the compound was called inactive in test [8], in test [10] and in test [20]. In test [2], the caspase-3 activation is 1.79%. Moreover, the Potency entry in test [9], in test [11], in test [12], in [13], in test [14] and in [15] was “inactive” in each case. Moreover, the Potency entry in test [17] and in test [18] was “inactive” in each case. The activation in [16] was 5.03% and 9.33%. For the same compound, the max response in test [19] is -3.96% and 0.794%.
On to `Cc1cccc(O)c1`, for which the activation in test [16] is 1.46% and -4.97%. For the same compound, the outcome in [20] was inactive. Also, the max response in test [19] is -3.23% and 0.598%.
`CCC(C)c1ccccc1O` (stereo not drawn): the compound was called inactive in test [1], in test [3], in [4], in [5], in [6] and in test [7]. The outcome in [8], in test [10] and in test [20] was inactive. The caspase-3 activation in test [2] is 0.687% and -0.479%. Moreover, the Potency entry in [9], in test [11], in test [12], in test [13], in [14] and in test [15] was “inactive” in each case. The Potency entry in test [17] and in test [18] was “inactive” throughout. Besides, the activation in [16] was -11.6% and -11.3% and 1.07%. Further, in [19], the max response is 11.2% and -2.55% and 1.18%.
